# In the library only some 9% were active in any assay of this set; here they are far more common.
# PLK1 PBD block = blocks phosphopeptide binding to human PLK1 polo-box domain. Potency, µM, inactives show max response, negative = inhibition, usual class: inhibitors. 360,000 tested, 2.8% active. P53350. Plk1 PBD binding of FITC phosphopeptide, fluorescence polarization; note: series mostly up to about 57 µM; % is set by controls: 0 for no effect and ±100 for the full control effect; nearly all actives have a fitted effect of over 65% in size
# HP1b chromo inh = inhibitors of HP1-beta chromodomain binding to methylated histone tails. AlphaScreen HP1-beta / biotin-H3K9me3 peptide binding. Potency, µM (titrated, usually from 114 µM), inactives show at the highest dose activity change, negative = inhibition, usual class: inhibitors. AID 540317. P83916. 390,000 tested, 0.56% active; note: nearly all actives have a fitted effect of over 70% in size
#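 Compound inhibition of the preformed complex between 50 nM HP1-beta and 50 nM biotinylated H3K9me3 peptide was read by AlphaScreen. Buffer was PBS pH 7.4 with 0.01% Tween-20. Incubations ran 30 min at room temperature, with 10 ug/mL donor/acceptor beads.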
# JMJD2A Tudor inh = inhibitors of human JMJD2A Tudor domain; 390,000 tested, 4.4% active; O75164; AlphaScreen JMJD2A-Tudor / H3K4me3 peptide binding; Potency, µM (highest dose often 114 µM), for inactives: at the highest dose activity change, negative = inhibition, most hits filed as inhibitors; note: % is set by controls: 0 for no effect and ±100 for the full control effect; nearly all actives have a fitted effect of over 50% in size
# ALOX12 inh = blocks human arachidonate 12S-lipoxygenase. P18054. purified 12hLO, xylenol orange hydroperoxide absorbance. Potency, µM (series often up to 108 µM), without a hit: at the top dose activity change, negative = inhibition, hits mostly inhibitors. 580,000 tested, 1.1% active; note: % is set by controls: 0 for no effect and ±100 for the full control effect
#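 Hydroperoxide product was detected by ferrous iron/xylenol orange as the 573 to 405 nm absorbance ratio. Arachidonic acid at 40 uM (final) was turned over for 30 min at room temperature by 150 nM human 12hLO, pH 7.0 Hepes buffer, after 15 min compound preincubation.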
# BAZ2B inh = BAZ2B (human) inhibition | AlphaScreen BAZ2B-H3K14Ac peptide displacement | Potency, µM (highest dose often 114 µM), for inactives: top-dose activity change, negative = inhibition, actives largely listed as inhibitors | 360,000 tested, 4.4% active | AID 504333; note: % is set by controls: 0 for no effect and ±100 for the full control effect; nearly all actives have a fitted effect of over 60% in size
#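 Complex of BAZ2B and biotin-H3K14Ac (50 nM apiece) forms over 30 min at RT, then faces library compounds up to 110 uM for another 30 min; AlphaScreen beads added, 20 min dark incubation, luminescence read.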
# G9a inh = blocks human histone lysine methyltransferase G9a. Q96KQ7. G9a H3K9 monomethylation, AlphaScreen, 2 h. Potency, µM (top dose mostly 102 µM), without a hit: at the highest dose activity, negative = inhibition, most hits filed as inhibitors. 350,000 tested, 8.8% active. AID 504332; note: % is set by controls: 0 for no effect and ±100 for the full control effect; nearly all actives have a fitted effect of over 75% in size
#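 Signal arises when biotinylated H3K9 peptide, once monomethylated, bridges streptavidin donor and antibody-captured acceptor beads. Enzyme at 20 nM was preincubated 15 min with test compounds; peptide 500 nM and SAM 20 uM then reacted for 2 h.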
# An asterisk follows results filed as active; i = inactive; ? = inconclusive; / = not tested or not shown; [ ] = another dose, or the depositor's remark. Calls come from the whole dose curve; as a rule, active = well fitted curve in the direction sought with a large enough effect; inconclusive = small, poorly fitted or top-dose-only effect, or another doubt; inactive = no such curve, though single readings can be large; an effect the other way counts as inactive or inconclusive. Potency is the fitted concentration of half-maximal effect.
SMILES,PLK1 PBD block,HP1b chromo inh,JMJD2A Tudor inh,ALOX12 inh,BAZ2B inh,G9a inh
O=C(CN1CCN(S(=O)(=O)c2ccccc2)CC1)Nc1ccc(Cl)cn1,2.5%,28.0%,-11.3%,0.0%,?,9.2%
CSc1ncccc1C(=O)OCC(=O)NC12CC3CC(CC(C3)C1)C2,2.8%,60.4%,0.7%,-12.9%,/,/
CC(C)n1cc(/C=N/Nc2ccc(C(=O)O)cc2)c2ccccc21,?,0.6%,-31.0%,?,-35.3%,44.7µM*
Cc1ccc(NC(=O)CNCc2ccccc2)cc1Br,-12.7%,?,0.794µM*,-6.2%,50.1µM*,7.94µM*
Cc1nc(-c2ccccc2)sc1C(=O)NN,-7.5%,65.6%,-21.7%,-0.9%,-29.5%,?
N#Cc1ccccc1OCC(=O)OCC(=O)c1ccc2c(c1)NC(=O)CO2,-3.2%,32.2%,2.6%,?,5.6%,50.1µM*
CCOc1ccc(/C=N/Nc2ccccc2)cc1,0.2%,27.8%,-29.6%,?,-26.9%,25.1µM*
COc1cc2[nH]c(=O)[nH]c(=O)c2cc1OC,/,/,/,-8.0%[22.9 µM],/,-3.6%[5.15 µM]
O=C(N/N=C/c1cccnc1)c1[nH]ncc1Br,-0.3%,16.7%,-8.4%,68.9%,-8.5%,-46.3%
COc1ccc(N2CCN(C(=O)c3oc4ccccc4c3NC(=O)CCc3cc(OC)no3)CC2)cc1,-4.1%,-20.9%,44.7µM*,23.5%,?,35.5µM*
Cc1cc(C(=O)OCC(=O)N2CC(C)CC(C)C2)c(C)o1 (configuration not stated),-20.3%,22.8%,-11.6%,?,-2.8%,?
Cc1ccc(S(=O)(=O)NNC(=O)c2csnn2)cc1,-20.7%,19.2%,17.8µM*,-19.9%,-5.2%,?
CC1(C)CC(=O)C(C(c2ccc(F)cc2)C2C(=O)CC(C)(C)CC2=O)C(=O)C1,-26.5%,52.3%,-2.2%,-2.4%,2.2%,?
O=[N+]([O-])c1ccc(Sc2cccc3cccnc23)c([N+](=O)[O-])c1,6.7µM*,32.0%,-7.1%,?,-3.2%,?
COc1ccccc1CN1CCCCCC1,-6.5%,?,1.26µM*,?,?,39.8µM*
Nc1ccc(-c2nc3ccc(C(=O)O)cc3s2)cc1,-8.5%,31.4%,0.4%,-14.5%,2.1%,39.8µM*
O=C(CC(=O)Nc1ccc(Cl)cc1Cl)Nc1ccc(Cl)cc1Cl,29.9µM*,10.3%,-18.2%,-4.1%,3.4%,12.3%
O=C1CCS/C(=N\N=C\c2ccc(Cl)cc2Cl)N1,0.2%,27.2%,-16.2%,-4.0%,-11.4%,-8.5%
O=C(N/N=C\c1ccncc1)c1ccc(Cl)s1,1.0%,32.2%,-5.3%,19.7%,-28.5%,14.2%
CN1CCC[C@H]1c1nc(-c2ccc(F)cn2)no1,/,/,/,11.2%[176 µM],/,/
COCCn1c(SCC(=O)Nc2ccc3c(c2)OCCO3)nnc1C(C)C,-24.1%,21.2%,-20.4%,-4.2%,-1.0%,13.9%
CCCCCCNCc1cccc(Br)c1,-6.3%,23.5%,-23.3%,-9.2%,-2.9%,2.1%
CCOC(=O)c1c(C)oc2c1c(C=NCCC(=O)O)c(O)c1ccccc12,-26.9%,24.3%,-24.1%,0.5%,?,50.1µM*
Nc1nc(-c2cccs2)c(NC(=O)c2ccccc2)s1,?,-33.8%,?,?,?,7.94µM*
CCC(C)NC(=O)CCn1c(-c2ccccc2)cc(C(C)=O)c1C (configuration not stated),-13.5%,19.1%,1.8%[57.1 µM],3.4%,50.1µM*,15.5%
Cc1onc(-c2c(F)cccc2Cl)c1C(=O)Nc1cccc(S(=O)(=O)NCc2ccco2)c1,-6.5%,-18.3%,-32.9%,3.3%,/,56.2µM*
CCn1c(/C=C/c2ccc(O)cc2)nc2ccccc2c1=O,-12.8%,33.0%,-8.6%,0.0%,-14.5%,31.3%[59 µM]
O=C(COc1ccccc1)Nc1nc(-c2cccnc2)cs1,-18.5%,25.3%,-4.7%,40.1%,8.7%,?
